# Reference: PubChem BioAssay (Tox21)
# Inconclusive results are not listed. Where a call stands in place of a potency, no number is given. Calls of active or inactive are those of the source. The call rests on the fitted dose curve; in most records, active means well fitted activation curve with a large enough effect in the repeat runs; inconclusive means weak or mixed curves; inactive means flat fitted curve, though single readings scatter.
# Test: A CellTox Green Cytotoxicity Assay to monitor cytotoxicity in HEK293 cells - 32 hour (AID 1224881); further: nearly all actives have a fitted effect of over 40% in size
# Conditions: CellTox Green fluorescence; series mostly up to 76.8 µM
# Description: National Center for Advancing Translational Sciences [NCATS]
# NIH Chemical Genomics Center [NCGC]
# U.S. Environmental Protection Agency [EPA]
# National Institutes of Environmental Health Sciences [NIEHS]
# National Toxicology Program [NTP]
# Cell-based models are critical for drug discovery. Determining the natural cytotoxic effects resulting from test compounds is an essential research activity. A CellTox Green Cytotoxicity Assay to monitor cytotoxicity in real time of continues cell culture during 40 hours of the compound treatment was used to screen Tox21 10K library compounds in Hek293 cells. CellTox Green Cytotoxicity Assay is a nonlytic, homogeneous, biofluorescent method to measure cytotoxicity in cell culture after experimental manipulation. The assay system uses a proprietary asymmetric cyanine dye that is excluded from viable cells but preferentially stains the dead cell's DNA. […] Viable cells produce no appreciable increases in fluorescence. Therefore, the fluorescence signal produced by the binding interaction with dead cell DNA is proportional to cytotoxicity.
# The mixture of Hek293 cell suspension and reagents were dispensed at 600cells/6 ul/well in 1536-well tissue culture treated black solid bottom plates using a Multidrop dispenser. After the assay plates were incubated at a 37 C/5% CO2 incubator for 5 hours, 23 nL of compounds dissolved in DMSO, positive and negative controls was transferred to the assay plate by a pintool work station. The plates were incubated at 37 C for 40 hours. The fluorescence intensity were measured at 0h, 8h, 16h, 24h, 32h and 40h time points using ViewLux plate reader during compound treatment.
# Potency means the concentration at half of the fitted maximal effect.
row,SMILES,Potency
1,COc1ccnc2c1CCCCC2S(=O)c1nc2ccccc2[nH]1 (stereo not given),inactive
2,CCOC(=O)CC(O)(CC(=O)OCC)C(=O)OCC,inactive
3,CC(C)CCCCCOC(=O)CS,inactive
4,CC1=C(C)C(=O)C(CCCCC#CCCCC#CCO)=C(C)C1=O,inactive
5,CCCC1CCCC(=O)O1 (stereo not given),inactive
6,C=C[Si](OCC)(OCC)OCC,inactive
7,CCOC(OCC)OCC,inactive
8,CCCCCCCCCCCCCCCCN,16.9 µM (active)
9,CCc1ccc(C(=O)C(C)CN2CCCCC2)cc1 (stereo not given),inactive
10,CCc1c(C)[nH]c2c1C(=O)C(CN1CCOCC1)CC2 (stereo not given),inactive
11,O=C1c2ccccc2C(=O)C1c1ccc2cc(S(=O)(=O)O)cc(S(=O)(=O)O)c2n1,inactive
12,O=C(c1ccc(Cl)cc1)c1ccc(Cl)cc1,inactive
13,Cc1nc(C)c(C)nc1C,inactive
14,C/C(=C(\CCO)SS/C(CCO)=C(\C)N(C=O)Cc1cnc(C)nc1N)N(C=O)Cc1cnc(C)nc1N,inactive
15,CC(C)=CCCC(C)C=O (stereo not given),inactive
16,C=CC(=O)OCCCCCCCCCC,inactive
17,CCOCCn1c(N2CCCN(C)CC2)nc2ccccc21,inactive
18,CC(C)(C)NCC(O)COc1ccc(NC(=O)NC2CCCCC2)cc1 (stereo not given),inactive
19,O=c1[nH][nH]c2ccccc12,inactive
20,CC(CC(C#N)(c1ccccc1)C(C)C)N(C)C (stereo not given),inactive

row,SMILES,Potency
1,O=Cc1ccc(Cl)c([N+](=O)[O-])c1,inactive
2,Nc1ncnc2c1ncn2[C@@H]1O[C@H](CO)[C@@H](O)[C@H]1O,inactive
3,O=[N+]([O-])c1ccccc1CCO,inactive
4,N#Cc1ccc(CC(=O)c2cccc(C(F)(F)F)c2)cc1,inactive
5,O=C(O)c1ccc2cc(O)ccc2c1,inactive
6,CCCCCCCCS,inactive
7,CC/C=C/CCO,inactive
8,O=C(O)CCc1nc2ccccc2[nH]1,inactive
9,CC(C(=O)O)c1ccc(/C=C2\CCCCC2=O)cc1 (stereo not given),inactive
10,CCCCCCCCCCCCCCCCC(=O)O,inactive
11,CC(C)NC(=O)c1ccccc1N,inactive
12,COc1ccc(CN(CCN(C)C)c2ncccn2)cc1,inactive
13,Cc1cc(C)n(CO)n1,inactive
14,CCCCOC(=O)CC#N,inactive
15,CCCC1CCOC(C)S1 (stereo not given),inactive
16,C1=COCCC1,inactive
17,CC1(C)CC(=O)CC(C)(C)N1,inactive
18,COc1ccc(/C=C/S(=O)(=O)NC(=O)c2ccc(C)cc2Cl)cc1,inactive
19,CCn1nc(Cc2ccccc2)cc1C1CCN(C[C@H]2C[C@H](N(C)[C@@H](C(=O)O)C(C)C)C[C@@H]2c2cccc(F)c2)CC1,inactive
20,CC1(C)[C@@H]2CC[C@]3(C2)[C@@H]1C(=O)CCC3(C)C,inactive
